This is part of a sample that, as a whole, favours compounds with a hit. Of some 83,000 tested, about 20% had one in any assay.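 Growth was measured after 48 h exposure to one concentration of compound in 96-well plates. Values under 10 count as active.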 Unmarked numbers belong to inactive results. The source made the active and inactive calls.
Columns and labels:
Test in all cases: NCI-60 one-dose screen, 48 h (100 = growth as untreated, 0 = no growth, -100 = all killed)
[1] = tested on: NCI-H23 lung; details: 10 µM unless noted
[2] = tested on: NCI-H226 lung; details: 10 µM unless noted
[3] = tested on: NCI-H322M lung; details: 10 µM unless noted
[4] = tested on: HOP-62 NSCLC; details: 10 µM unless noted
[5] = tested on: NCI-H460 lung; details: 10 µM unless noted
[6] = tested on: HOP-92 NSCLC; details: 10 µM unless noted
[7] = tested on: NCI-H522 lung; details: 10 µM
[8] = tested on: 786-0 renal; details: 10 µM unless noted
[9] = tested on: COLO 205 colon; details: 10 µM unless noted

| SMILES | growth [1] | growth [2] | growth [3] | growth [4] | growth [5] | growth [6] | growth [7] | growth [8] | growth [9] |
| --- | --- | --- | --- | --- | --- | --- | --- | --- | --- |
| CCCCc1ccc(C(N)=O)nc1 | 102% | 86.5% | 103% | 99.3% | 108% | 62.5% | 85.3% | 92.6% | 118% |
| Cc1cc(Cl)ccc1Nc1nc(C(F)(F)F)ccc1C(=O)N/N=C/c1ccc(Cl)cc1 | 5.4% (active) | 7.79% (active) | -1.86% (active) | -61.2% (active) | -5.33% (active) | -24.1% (active) | -17.6% (active) | -45% (active) | -18.7% (active) |
| O=C(COc1ccc(/C=C2\Oc3ccc4ccccc4c3C2=O)cc1)c1ccc(Cl)cc1 | 98.2% | 106% | 102% | 105% | 110% | 97.7% | 61.9% | 106% | 124% |
| CC(=O)Nc1ccc(C(=O)COc2ccc(/C=C3\CCc4ccccc4C3=O)cc2)cc1 | 108% | 94.8% | 108% | 113% | 124% | 114% | 92.4% | 97% | 143% |
| C[N+]1(C)C2CC[C@@H]1CC(OC(=O)C(O)c1ccccc1)C2 (stereo partly specified) | 95.9% | 84.7% | 97.8% | 117% | 119% | 91.4% | 110% | 104% | 129% |
| Cc1ccc(C2=NNC(c3sc(Cl)nc3Cl)C2)cc1 (stereo unspecified) | 91% | 84.7% | 83.2% | 107% | 104% | 115% | 18.1% | 106% | 99.8% |
| COc1ccc2c(c1)C(=Nc1cc(OC)c(OC)c(OC)c1)C(=O)N2 | 96.6% | 97.1% | 108% | 36.1% | 116% | 56.8% | 89.9% | 104% | 92.5% |
| O=C(/C=C/c1cccc(O)c1)c1cccc(-n2cc(-c3ccccc3)[nH]c2=O)c1 | 14.4% | 3.79% (active) | 21.4% | 16.9% | 34.8% | 26.7% | -21.8% (active) | -59.7% (active) | 83.8% |
| COc1ccc2[nH]c(=O)c(CNc3ccc(Nc4nccc(-c5ccc(Cl)cc5)n4)cc3)cc2c1 | 91.5% | 91.7% | 87.6% | 102% | 93.7% | 87.1% | 83.8% | 98% | 100% |
| COC(=O)C1CCN(S(=O)(=O)c2ccc(-c3ccccc3)cc2)CC1 | 97.7% | 93.3% | 116% | 113% | 110% | 86.8% | 99.8% | 113% | 108% |
| C[C@H]1O[C@@H](O[C@H]2[C@@H](O)C[C@H](O[C@H]3[C@@H](O)C[C@H](O[C@H]4CC[C@]5(C)C6CC[C@]7(C)[C@@H](C8=CC(=O)OC8)CC[C@]7(O)C6CC[C@@H]5C4)O[C@@H]3C)O[C@@H]2C)C[C@H](O)[C@@H]1O (stereo partly specified) | -47.5% (active) | -100% (active) | -84.9% (active) | -100% (active) | -97.3% (active) | -29.3% (active) | -65% (active) | -93.4% (active) | -92.6% (active) |
| COc1ccc(Cl)cc1Nc1nc(C(F)(F)F)ccc1C(=O)N/N=C/c1c(Cl)cccc1Cl | 74.1% | 59.6% | 44.7% | 58.5% | 41.6% | 70.9% | 39.2% | 43.7% | 35.9% |
| Cc1ncc(C(=O)Nc2ccc(CN3CCN(C)CC3)c(C(F)(F)F)c2)cc1C#Cc1cncc2ncccc12 | 45.7% | 46.7% | 51% | 59.4% | 61% | 60.3% | 86.5% | -85.8% (active) | 32.2% |
| CC1CN(/N=C/c2ccc([N+](=O)[O-])o2)C(=N)O1 (stereo unspecified) | 97.1% | 96.3% | 117% | 103% | 96% | 88.8% | 87.8% | 108% | 113% |
| Cc1cc(Br)c(C)cc1Br | 97.9% | 94.4% | 96.4% | 99.4% | 114% | 91.4% | 96% | 101% | 110% |
| O=C(c1ccccc1)c1ccc(Oc2ccc([N+](=O)[O-])cc2[N+](=O)[O-])cc1 | 86.2% | 48.4% | 109% | 99.1% | 103% | 52.9% | -26.6% (active) | 71.9% | 84% |
| Cn1cnc([N+](=O)[O-])c1Sc1nc(N)nc2nc[nH]c12 | 52.9% | 74.1% | 77.3% | 22.8% | 20.6% | -3.12% (active) | 41.3% | 14.6% | 96.9% |
| CSc1nc(Nc2ccc(S(=O)(=O)Nc3ccon3)cc2)c(C#N)c(-c2ccc(Cl)cc2)n1 | 94.2% | 95% | 98.3% | 106% | 112% | 109% | 84.9% | 94.7% | 108% |
| CCOc1nc(-c2ccco2)n2nc(-c3ccco3)cc2n1 | 107% | 92.4% | 116% | 118% | 102% | 92% | 99.1% | 103% | 131% |
| CSc1nc2nc3c(c(-c4ccc(C)cc4)c2c(=O)[nH]1)CN(C)C/C3=C\c1ccc(C)cc1 | 88.4% | 102% | 103% | 115% | 111% | 97.3% | 93.2% | 111% | 121% |
| N#Cc1ncc(-c2ccc(C(F)(F)F)cc2)c(NC2CCCCCC2)n1 | 29.9% | 35.1% | 78.2% | 43.9% | 29.8% | -22.6% (active) | -4.74% (active) | 37.9% | 7.19% (active) |
| C=C(CN1CCc2c([nH]c3ccccc23)C1)c1ccc(C(=O)Nc2ccon2)cc1 | 85.9% | 92.7% | 125% | 88.2% | 101% | 31.5% | -15% (active) | 96% | 83.6% |
| O=C(Nc1ccc(Cl)cc1)Nc1ccccc1CNc1nc(Nc2ccc(OCCN3CCCC3)cc2)ncc1Cl | 33.5% | 97% | 101% | 82.2% | -77.7% (active) | 72.9% | -17% (active) | -86.6% (active) | 37.8% |
| CCSc1nc(-c2ccco2)n2nc(-c3ccco3)cc2n1 | 93.5% | 90.7% | 117% | 100% | 92.1% | 89.6% | 101% | 111% | 114% |
| C[C@]12CC[C@H](O)CC1=CC[C@@H]1[C@@H]2CC[C@]2(C)C(c3cccnc3)=CC[C@@H]12 | 68.3% | 58.5% | 84.1% | 81.1% | 66.5% | 72.3% | 35.7% | 36.9% | 95.1% |
| CC1c2ccccc2-c2ccccc2N1C (stereo unspecified) | 105% | 105% | 101% | 100% | 105% | 86.1% | 87.5% | 104% | 107% |
| C[C@H]1c2cccc(O)c2C(O)=C2C(=O)[C@]3(O)C(O)=C(C(N)=O)C(=O)[C@@H](N(C)C)[C@@H]3[C@@H](O)[C@@H]21 | 41.5% | 69.2% | 44.2% | 51.8% | 35.9% | 24.3% | 45.4% | 50.7% | 67.8% |
| COc1ccc(/C=C/C(=O)c2cccc(NS(C)(=O)=O)c2)cc1 | 69.6% | 85.7% | 92.2% | 90.2% | 96.4% | 60.5% | 66.5% | 75.7% | 102% |
| O=C(NCCCl)NCCN1c2nc3ccccc3cc2Sc2cc3ccccc3nc21 | 39.1% | 63.5% | 107% | 51.7% | 26% | -5.57% (active) | 55.4% | 57.9% | 73.8% |

Source: PubChem BioAssay (NCI)
